USP8 block = human USP8 deubiquitinase inhibition. purified USP8, Ub-rhodamine cleavage fluorescence, 30 min. inhibition, % at 20 µM. 4.2% of 47,000 active
USP28 block = inhibitors of human USP28 deubiquitinase | inhibition, % at 25 µM | Q96RU2 | purified USP28, Ub-rhodamine cleavage fluorescence, 30 min | 3% of 47,000 active
USP17 block = blocks human USP17 ubiquitin-rhodamine cleavage; A8MUK1; purified USP17, Ub-rhodamine cleavage fluorescence, 3 h; inhibition, % at 50 µM; 6.5% of 47,000 active; AID 1645855
USP30 block = blocks human USP30 ubiquitin-rhodamine cleavage. Q70CQ3. AID 1645860. 5.3% of 47,000 active. inhibition, % at 25 µM. purified USP30, Ub-rhodamine cleavage fluorescence
USP10 inh = blocks human USP10 ubiquitin-rhodamine cleavage. Q14694. purified USP10, Ub-rhodamine fluorescence, 60 min. inhibition, % at 20 µM. 1.1% of 47,000 active
Target sequence (Q14694 whole entry, looked up): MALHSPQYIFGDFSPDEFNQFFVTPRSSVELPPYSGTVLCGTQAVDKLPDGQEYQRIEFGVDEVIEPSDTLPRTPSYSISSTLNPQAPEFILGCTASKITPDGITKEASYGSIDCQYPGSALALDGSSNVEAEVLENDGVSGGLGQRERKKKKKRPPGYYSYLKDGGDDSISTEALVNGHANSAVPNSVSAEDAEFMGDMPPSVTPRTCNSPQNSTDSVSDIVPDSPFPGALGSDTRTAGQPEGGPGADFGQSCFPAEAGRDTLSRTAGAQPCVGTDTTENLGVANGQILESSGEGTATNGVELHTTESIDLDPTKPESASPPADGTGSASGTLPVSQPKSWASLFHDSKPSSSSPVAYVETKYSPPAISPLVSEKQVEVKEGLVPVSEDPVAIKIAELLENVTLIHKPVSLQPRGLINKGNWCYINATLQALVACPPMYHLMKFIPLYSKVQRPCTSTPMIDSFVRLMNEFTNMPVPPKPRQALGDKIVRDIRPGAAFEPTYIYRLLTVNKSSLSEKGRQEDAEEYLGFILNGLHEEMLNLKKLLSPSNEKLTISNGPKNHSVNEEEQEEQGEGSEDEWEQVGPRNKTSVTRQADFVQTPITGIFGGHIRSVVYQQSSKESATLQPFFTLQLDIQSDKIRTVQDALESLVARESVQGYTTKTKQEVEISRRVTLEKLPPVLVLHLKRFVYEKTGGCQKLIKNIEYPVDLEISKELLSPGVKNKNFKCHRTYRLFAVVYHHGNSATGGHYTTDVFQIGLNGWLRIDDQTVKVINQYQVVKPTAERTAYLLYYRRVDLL
An asterisk follows results filed as active; i = inactive; / = no result shown. An excerpt weighted towards active compounds, which were near 13% of everything screened. Rule as the data show it: active = inhibition above about 30%; inactive = the rest.

SMILES | USP8 block | USP28 block | USP17 block | USP30 block | USP10 inh
O=C(O)C1C(C(=O)Nc2ccccc2)C2(c3ccccc3)C(=O)C1(c1ccccc1)C(c1ccccc1)=C2c1ccccc1 (stereo unspecified) | 51* | 86* | 94* | 82* | 69*
O=C(NCCCN1CCN(c2ccc(F)cc2)CC1)c1ccc2c(=O)n(CCc3ccccc3)c(=O)[nH]c2c1 | 30* | 20 | 31* | 42* | 3
CCOC(=O)N1CCN(C(=O)[C@H](C)NC(=O)c2cc3c(OC)c(OC)ccc3[nH]2)CC1 | 16 | -8 | 2 | -5 | 1
O=C(Cn1c(SCCOc2ccccc2)nc2ccccc21)N1CCCCC1 | 14 | 12 | 7 | 17 | 3
Fc1ccc2nc(CN3CCCCC3)cn2c1 | -1 | / | -9 | / | 0
O=C1Nc2ccc(S(=O)(=O)NCCCCCCNS(=O)(=O)c3ccc4c5c(cccc35)C(=O)N4)c3cccc1c23 | -20 | 38* | 17 | -293 | -4
COc1ccccc1-c1cc2n(n1)CCN(C(=O)c1ccncc1)C2 | 2 | 5 | 1 | 8 | 0
Fc1ccccc1N1CCN(c2ncc3c(n2)CCN(Cc2ccccn2)C3)CC1 | -18 | 6 | 51* | 17 | -3
CC(C)c1cc(C(=O)N2C[C@@H](c3cccc(F)c3)[C@@H]3NC(=O)CCCC[C@H]32)n[nH]1 | 5 | 5 | 2 | -2 | 1
CCc1ccc(-c2nc(SC(C)C(=O)NC3CCCc4ccccc43)n[nH]2)cc1 (stereo unspecified) | 11 | 12 | 48* | 40* | 17
COc1ccc(S(=O)(=O)N2CCCCCC2)cc1C(=O)Nc1ccc2[nH]c(=O)[nH]c2c1 | 11 | 47* | 30* | 50* | 7
Cc1ccc(S(=O)(=O)Nc2ccc(Cl)cc2)cc1NC(=O)CC(=O)c1ccccc1 | 51* | 7 | 38* | -2 | 27
Cc1ccc2nc(-c3ccc(NC(=O)COc4ccc5c(c4)OCO5)cc3)sc2c1 | 26 | 1 | 14 | 3 | 13
COc1cccc2sc(N3CCN(c4nc5ccccc5s4)CC3)nc12 | 9 | -8 | 77* | -13 | 8
CCOC(=O)c1cccc(N=Cc2sc(O)c3ccccc23)c1 | -243 | -215 | -143 | i | -6
COc1ccc(C(=O)N2CCN(c3oc(/C=C/c4cccc(OC)c4)nc3C#N)CC2)cc1 | -15 | 6 | 25 | 7 | 4
Cn1cc(-c2ccccc2NC(=O)Cc2cc(F)cc(F)c2)cn1 | 0 | -2 | -1 | -6 | 0
O=C(Cn1c(=O)c2ccccc2n(CC(=O)Nc2cc(Cl)cc(Cl)c2)c1=O)NCc1ccco1 | 50* | 17 | 30 | 40* | 35*
O=C(c1cn(-c2cccc(F)c2)nn1)N1CCc2ccccc2C1 | 1 | 1 | 55* | 11 | 2
Cc1ccoc1C(=O)N1C[C@H](OCC2CCOCC2)[C@H]2OCCC[C@H]21 | -40 | -1 | -12 | -10 | -1
COc1cc(NC(=O)c2cccnc2)ccc1NC(=O)c1cc2ccccc2o1 | -1 | -19 | 39* | -54 | -3
COc1ccc(C(=O)c2c[nH]c(C(=O)NCCCn3ccnc3)c2)cc1 | 21 | 14 | 18 | 33* | 4
O=c1c2[nH]c3ccc(Br)cc3c2ncn1CCN1CCNCC1 | 8 | 12 | 38* | 40* | -4
O=C(COc1ccc2c(c1)CCC2)Nc1ccc(S(=O)(=O)Nc2ncccn2)cc1 | -3 | -49 | -9 | -136 | -1
Cc1ccc(NS(=O)(=O)c2cc(C(=O)NCc3ccco3)ccc2Cl)cc1 | 8 | 4 | -5 | -21 | 3
SMILES | USP8 block | USP28 block | USP17 block | USP30 block | USP10 inh
Cc1cccc(NC(=O)CCc2nc(-c3cccnc3)no2)c1 | -6 | -18 | -8 | -13 | -1
Cc1ccc(NC(=O)N2CCC(c3nc(C(=O)N4CCCC4)c(C)o3)CC2)cc1 | 0 | 6 | 4 | 33* | 4
CCc1ccc(N2C(=O)c3ccccc3C2C(=O)NCc2ccccc2OC)cc1 (stereo unspecified) | 0 | 23 | 68* | 63* | 8
COc1ccc(CCn2c(-c3ccc(F)cc3)nc3c(c(=O)c4ccccc4n3C)c2=O)cc1OC | 17 | 0 | 20 | 30 | 0
Cc1c(CC(=O)N2CCN(c3ccc(F)cc3)CC2)c(=O)oc2cc(O)ccc12 | 18 | -5 | / | 6 | 0
CCN1CC2(CC1=O)CN(C(C)=O)CCN(C(=O)Cc1ccc(OC)cc1)C2 (stereo unspecified) | -68 | -1 | -10 | -2 | 0
CCCCCCCCCCCCCCCCCC(=O)N[C@@H]1C[C@@H](O)[C@@H](O)NC(=O)[C@@H]2[C@@H](O)[C@@H](C)CN2C(=O)[C@H]([C@@H](C)O)NC(=O)[C@H]([C@H](O)[C@@H](O)c2ccc(O)cc2)NC(=O)[C@@H]2C[C@@H](O)CN2C(=O)[C@H]([C@@H](C)O)NC1=O | 15 | 38* | 20 | 49* | 10
Cc1ccc(OCC(=O)Nc2ccc3c(c2)CN(C(=O)c2ccco2)CC3)cc1 | 33* | 50* | 51* | 43* | 17
CCN(CC)CCNc1nc(SC(C)C)nc2sc3c(c12)CC(C)(C)OC3 | -38 | -5 | -16 | -19 | -7
CC(C)CNc1ncnc2c1sc1nc(-c3ccccc3)c3c(c12)CCC3 | 39* | 8 | / | 17 | 0
COC(=O)CNC(=O)c1cnc(Nc2ccccc2OC)c2ccccc12 | 16 | 9 | 31* | -15 | 0
Cc1cc(N2CC(C)OC2=O)nc(C2CCN(C(=O)C(C)(C)C)CC2)n1 (stereo unspecified) | 12 | 4 | 10 | 16 | 1
CNc1nccnc1C1CN(C(=O)c2ccc3ccccc3n2)CCO1 (stereo unspecified) | -5 | -2 | -8 | -6 | 0
O=C(CCc1nnc2n(Cc3ccccc3)c(=O)c3ccccc3n12)N1CCN(c2ccccn2)CC1 | 17 | 26 | 35* | 60* | 3
COc1ccccc1-c1cc(CNCCN)n(Cc2ccc3ccccc3c2)n1 | -104 | 30* | -13 | 44* | -1
Cc1ccc(CNC(=O)N2CCC(c3nc(C(=O)N4CCCC4)c(C)o3)CC2)cc1 | -10 | -15 | -11 | -4 | 0
O=C(N[C@@H](Cc1ccccc1)c1nc2ccccc2[nH]1)c1ccncc1 | 10 | 5 | 24 | -9 | -2
Cc1ccnc(SCc2cc(=O)n3[nH]c(C)c(-c4ccccc4)c3n2)n1 | -108 | -4 | -15 | 10 | 2
COC(=O)c1ccc2c(=O)n(CCCCCC(=O)NCCC3=CCCCC3)c(=O)[nH]c2c1 | 22 | -2 | 13 | -2 | 25
Cc1nc(NC(=O)CN2CCCCC2Cn2cncn2)sc1C (stereo unspecified) | -5 | -5 | -4 | -11 | 1
CC(C)(C)C(=O)N1CCCC1c1nc2ccccc2s1 (stereo unspecified) | 20 | 13 | 14 | 21 | 3
O=C(NCCCN1CCCC1)c1cccc(Cl)c1 | -44 | -8 | -11 | -10 | -3
Cc1ccc(NC(=O)c2ccc3nn(CC(=O)Nc4ccc(C)cc4C)c(=O)n3c2)cc1 | 53* | -19 | -18 | -50 | 3
Cc1c(CC(=O)N2CCN(c3ccccc3)CC2)c(=O)oc2c(C)c(O)ccc12 | 31* | 5 | 8 | 23 | 13
Cc1cc(NC(=O)CSc2nnc(-c3ccc4c(c3)OCCO4)o2)no1 | 31* | -11 | 11 | 0 | -4
O=C(Nc1ccc(N2CCCCC2)cc1)C1CCN(S(=O)(=O)c2ccc3c(c2)OCCCO3)CC1 | 3 | -16 | 5 | -44 | 4
